Hits are enriched below; roughly 2.6% of the tested compounds scored in any of these assays.
FLuc inh = qHTS Assay for Inhibitors of Firefly Luciferase; purified firefly luciferase, luminescence, 8 min; Potency, µM (doses to about 57.1 µM), without a hit: top-dose activity change, negative = inhibition, most hits filed as inhibitors; AID 411, 2009; Luciferin 4-monooxygenase (Photinus pyralis), P08659; actives 2.2% (n = 72,000); further: nearly all actives have a fitted effect of over 40% in size
Target sequence (P08659 whole entry, looked up): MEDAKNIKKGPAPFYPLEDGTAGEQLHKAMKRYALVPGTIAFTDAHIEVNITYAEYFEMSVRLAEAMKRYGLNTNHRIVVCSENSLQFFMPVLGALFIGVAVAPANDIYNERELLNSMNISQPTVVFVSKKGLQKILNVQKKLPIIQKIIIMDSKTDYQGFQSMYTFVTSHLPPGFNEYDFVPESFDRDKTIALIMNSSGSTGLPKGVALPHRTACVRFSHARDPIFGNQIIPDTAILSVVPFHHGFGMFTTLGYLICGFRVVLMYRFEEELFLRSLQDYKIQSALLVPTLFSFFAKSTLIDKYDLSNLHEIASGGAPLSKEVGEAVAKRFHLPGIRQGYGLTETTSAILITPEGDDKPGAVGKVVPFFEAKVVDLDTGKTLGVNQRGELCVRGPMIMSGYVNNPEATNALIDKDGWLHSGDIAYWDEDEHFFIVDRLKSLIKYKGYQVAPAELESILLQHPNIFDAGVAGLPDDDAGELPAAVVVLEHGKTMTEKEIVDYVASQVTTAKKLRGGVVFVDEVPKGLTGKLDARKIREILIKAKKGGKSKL
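Here, luciferase activity is measured as luminescence following an 8 min room-temperature reaction at 10 uM ATP, pH 7.2. Every library sample is titrated.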
p53ts 39C kill = qHTS Screen for Compounds that Selectively Target Cancer Cells with p53 Mutations: Cytotoxicity of p53ts Cells at the Nonpermissive Temperature; H1299-p53A138V viability at 39C, ATP luminescence, 24 h; Potency, µM (highest dose often 46.1 µM), inactives show at the highest dose activity change, negative = cell killing, most hits filed as cytotoxic; actives 1.5% (n = 130,000); further: nearly all actives have a fitted effect of over 55% in size
p53ts 32C kill = qHTS Screen for Compounds that Selectively Target Cancer Cells with p53 Mutations: Cytotoxicity of p53ts Cells at the Permissive Temperature; H1299-p53A138V at 32C, ATP luminescence viability, 24 h; Potency, µM (highest dose often 46.1 µM), inactives show at the highest dose activity change, negative = cytotoxicity, usual class: cytotoxic; actives 0.93% (n = 130,000);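 further: 0% = DMSO and -100% = full killing by reference compound; nearly all actives have a fitted effect of over 55% in size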
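ATP-content luminescence (ATPlite) read-out after 24 h compound exposure at 32C in H1299-p53A138V cells (600/well). Tested up to 46 uM. Normalized to DMSO (0%) and 100 uM tamoxifen (100% killing); Hill-fit AC50.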
* = called active by the depositor; u = inconclusive; x = no result given; [ ] = remark or other dose. The call rests on the fitted dose curve; in most records, active means well fitted curve in the direction sought with a large enough effect; inconclusive means small, poorly fitted or top-dose-only effect, or another doubt; inactive means no such curve, though single readings can be large; an effect the other way counts as inactive or inconclusive. Unless noted, on the % scale 0 is the no-effect control and ±100 the full control effect; potency means the concentration at half of the fitted maximal effect.

SMILES	FLuc inh	p53ts 39C kill	p53ts 32C kill
Cc1ccc(C(=O)Nc2ccccc2C(=O)NC(CC(=O)O)C(=O)O)cc1 (centres undefined)	31.6µM*	-24.6%	-23.6%
CCc1ccc(NC(=O)c2cc(-c3ccc(OC)cc3)on2)cc1	2.7%	-14.6%	-1.3%
CC(C)(C)c1ccc(S(=O)(=O)c2cnc(SCC(=O)Nc3ccc4c(c3)OCCO4)[nH]c2=O)cc1	x	-15.6%	9.4%
Cc1ccc(-n2ncc3c(NCCCN(C)C)ncnc32)cc1Cl	x	15.8µM*	25.8%
Cc1ccc2nc(SCC(=O)Nc3cc(C)on3)[nH]c2c1	-2.6%	-1.9%	7.7%
Cn1c(=O)c(-c2ccc(Cl)cc2)nc2cnc(OCc3ccccc3)nc21	0.9%[11.4 µM]	3.8%	2.4%
Cc1cccc(NC(=O)Nc2cccc(F)c2)n1	-7.0%	-5.6%	-6.4%
Cc1cccc2c1-c1sc(C(=O)NCCCN3CCN(c4ccccc4F)CC3)cc1CO2	x	15.8µM*	-3.7%
Oc1c(C(c2ccc(Cl)cc2Cl)N2CCN(Cc3ccccc3)CC2)sc2nc(-c3ccco3)nn12 (centres undefined)	x	2.6%	-7.2%
CCCCS(=O)(=O)c1oc(-c2ccc(F)cc2)nc1S(=O)(=O)c1ccccc1	x	2µM*	10µM*
CCN(CC)CCCC(C)n1c(-c2ccccc2)nc2c(NCCO)nc(C)nc21 (centres undefined)	x	-8.2%	-5.4%
CCCCN(CCCC)S(=O)(=O)c1ccc(C(=O)Nc2nnc(COC)o2)cc1	1.0%	10µM*	-13.4%
Cc1nnc(SCC(=O)NCc2ccccc2F)c2nn(-c3ccc(Cl)cc3)c(C)c12	x	42.7%	-20.4%
CCOC(=O)c1cccc(NC(=O)c2cnccn2)c1	-1.2%	-10.1%	-1.5%
Cc1ccc(Nc2nnc(-c3ccc(C)c(S(=O)(=O)N4CCOCC4)c3)c3ccccc23)c(C)c1	x	16.4%	1.1%
COc1ccc(Oc2ncc3nc(-c4cccc(C#N)c4)c(=O)n(CCC#N)c3n2)cc1	1.3%[11.4 µM]	-4.0%	-3.8%
Cc1nc2ccc(N)cc2s1	2.6%	17.2%	-6.6%
CCc1ccc(NC(=O)c2cccnc2)cc1	-17.7%	-21.6%	-6.1%
COCCNc1nc(-c2ccc(N(C)C)cc2)nc2ccccc12	u	10µM*	12.6µM*
Cc1c(Cl)cccc1NC(=O)c1cc(-c2ccc3c(c2)OCO3)on1	x	1.5%	8.8%
C=CCc1ccc(OCC(O)CN2CCCCC2)c(OC)c1 (centres undefined)	-2.6%	3.9%	6.6%
CCCC(=O)Nc1nnc2n1CCS2	x	-20.1%	6.1%
COc1ccc(CC(=O)N2CCN(c3ccccn3)CC2)cc1	-1.3%	11.7%	13.7%
O=c1c(-c2ccc(Cl)cc2)nc2cnc(N3CCNCC3)nc2n1-c1ccccc1	-1.3%[11.4 µM]	u	-1.0%
O=C(CN1C(=O)C(c2ccc(F)cc2)=NC12CCCCCC2)Nc1ccccc1Cl	x	u	10.9%
SMILES	FLuc inh	p53ts 39C kill	p53ts 32C kill
CC(=O)NCCNc1nc(-c2ccc3c(c2)OCO3)nc2ccccc12	-0.8%[2.29 µM]	-6.2%	-7.3%
CCC(Sc1nnc2c(n1)[nH]c1ccccc12)C(=O)Nc1nnc(C(C)C)s1 (centres undefined)	x	10µM*	u
COc1ccc(CNC(=O)c2ccc(NC(=O)N3CCSc4ncccc43)cc2)c(OC)c1	x	-3.3%	7.8%
CCC(CC)C(=O)Nc1nc2c(s1)CC(C)CC2 (centres undefined)	x	-5.1%	0.1%
CN(C)/C=N/c1nc2ccc3c(c2s1)CCCC3	10µM*	-26.3%	-26.0%
O=C(/C=C/c1cn(CC(O)CN2CCCCCC2)c2ccccc12)c1ccccc1 (centres undefined)	x	u	-12.8%
COc1cccc(C(=O)COC(=O)C(C)N2C(=O)c3ccccc3C2=O)c1 (centres undefined)	1.3%	10.7%	-3.4%
CCc1ccc2oc(-c3cc(N)ccc3O)nc2c1	1µM*	12.6µM*	12.6µM*
COc1cnn(-c2ccccc2)c(=O)c1N(C)C	-1.0%	6.5%	1.0%
CC(=O)c1ccc(N2CCN(S(=O)(=O)c3ccc4c(c3)CC(C)N4C(=O)C3CCC3)CC2)cc1 (centres undefined)	x	x	-13.4%
CCc1ccc2oc(-c3cccc(NC(=O)c4cccnc4)c3)nc2c1	5.01µM*	-28.6%	u
CS(=O)(=O)c1oc(-c2ccc(F)cc2)nc1S(=O)(=O)c1ccc(Cl)cc1	x	3.98µM*	12.6µM*
